How the values were obtained:
Assay in all cases: SPOT peptide array binding signal intensity (averaged, normalized) (arbitrary units (background-subtracted, floor 0; scale differs between SH3 domains)); higher = stronger binding of the SH3 domain to the peptide
[1] = biological target: AgAbp1
How it was run: (§1)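 GST-SH3 fusions from four yeast species, purified on glutathione Sepharose, were incubated at 10 μg/ml overnight at 4°C on membranes of synthetic 15-mer peptides in which cysteines were replaced with serines. Binding signal is the normalized, background-subtracted spot intensity averaged over replicates, in domain-specific arbitrary units.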

[2] = biological target: AgBbc1
How it was run: as §1

[3] = biological target: AgBem1-D1
How it was run: as §1

[4] = biological target: AgBzz1-D1
How it was run: as §1

[5] = biological target: AgBzz1-D2
How it was run: as §1

[6] = biological target: AgCyk3
How it was run: as §1

[7] = biological target: AgFus1
How it was run: as §1

[8] = biological target: AgHof1
How it was run: as §1

[9] = biological target: AgHse1
How it was run: as §1

[10] = biological target: AgLsb1
How it was run: as §1

[11] = biological target: AgLsb4
How it was run: as §1

[12] = biological target: AgMyo5
How it was run: as §1

[13] = biological target: AgNbp2
How it was run: as §1

[14] = biological target: AgRvs167
How it was run: as §1

[15] = biological target: AgSho1
How it was run: as §1

[16] = biological target: AgSla1-D1-D2
How it was run: as §1

[17] = biological target: AgSla1-D3
How it was run: as §1

[18] = biological target: CaAbp1-D1
How it was run: as §1

[19] = biological target: CaAbp1-D2
How it was run: as §1

[20] = biological target: CaBbc1
How it was run: as §1

[21] = biological target: CaBem1-D1
How it was run: as §1

[22] = biological target: CaBzz1-D1
How it was run: as §1

[23] = biological target: CaBzz1-D2
How it was run: as §1

[24] = biological target: CaCyk3
How it was run: as §1

[25] = biological target: CaFus1
How it was run: as §1

[26] = biological target: CaHof1
How it was run: as §1

[27] = biological target: CaHse1
How it was run: as §1

[28] = biological target: CaLsb1
How it was run: as §1

[29] = biological target: CaLsb4
How it was run: as §1

[30] = biological target: CaMyo5
How it was run: as §1

[31] = biological target: CaNbp2
How it was run: as §1

[32] = biological target: CaRvs167
How it was run: as §1

[33] = biological target: CaRvs167-3
How it was run: as §1

[34] = biological target: CaSho1
How it was run: as §1

[35] = biological target: CaSla1-D1-D2
How it was run: as §1

[36] = biological target: CaSla1-D3
How it was run: as §1

[37] = biological target: ScAbp1
How it was run: as §1

[38] = biological target: ScBbc1
How it was run: as §1

[39] = biological target: ScBem1-D1
How it was run: as §1

[40] = biological target: ScBzz1-D1
How it was run: as §1

[41] = biological target: ScBzz1-D2
How it was run: as §1

[42] = biological target: ScCyk3
How it was run: as §1

[43] = biological target: ScFus1
How it was run: as §1

[44] = biological target: ScHof1
How it was run: as §1

[45] = biological target: ScHse1
How it was run: as §1

[46] = biological target: ScLsb1
How it was run: as §1

[47] = biological target: ScLsb2
How it was run: as §1

[48] = biological target: ScLsb3
How it was run: as §1

[49] = biological target: ScLsb4
How it was run: as §1

[50] = biological target: ScMyo3
How it was run: as §1

[51] = biological target: ScMyo5
How it was run: as §1

[52] = biological target: ScNbp2
How it was run: as §1

[53] = biological target: ScPex13
How it was run: as §1

[54] = biological target: ScRvs167
How it was run: as §1

[55] = biological target: ScSho1
How it was run: as §1

[56] = biological target: ScSla1-D1-D2
How it was run: as §1

[57] = biological target: ScSla1-D3
How it was run: as §1

[58] = biological target: SpAbp1-D1
How it was run: as §1

[59] = biological target: SpBbc1
How it was run: as §1

[60] = biological target: SpBzz1-D1
How it was run: as §1

[61] = biological target: SpBzz1-D2
How it was run: as §1

[62] = biological target: SpCyk3
How it was run: as §1

[63] = biological target: SpHof1
How it was run: as §1

[64] = biological target: SpHof1-2
How it was run: as §1

[65] = biological target: SpHof1-3
How it was run: as §1

[66] = biological target: SpHse1
How it was run: as §1

[67] = biological target: SpLsb1
How it was run: as §1

[68] = biological target: SpLsb4
How it was run: as §1

[69] = biological target: SpMyo1
How it was run: as §1

[70] = biological target: SpNbp2
How it was run: as §1

[71] = biological target: SpPex13
How it was run: as §1

[72] = biological target: SpRvs167
How it was run: as §1

[73] = biological target: SpSla1-D1-D2
How it was run: as §1

[74] = biological target: SpSla1-D3
How it was run: as §1

## KNRKNLPTIPIRLSG
[1]
  SPOT peptide array binding signal intensity: 4080
[2]
  SPOT peptide array binding signal intensity: 456
[3]
  SPOT peptide array binding signal intensity: 144
[4]
  SPOT peptide array binding signal intensity: 104
[5]
  SPOT peptide array binding signal intensity: 35
[6]
  SPOT peptide array binding signal intensity: 1
[7]
  SPOT peptide array binding signal intensity: 63
[8]
  SPOT peptide array binding signal intensity: 240
[9]
  SPOT peptide array binding signal intensity: 206
[10]
  SPOT peptide array binding signal intensity: 318
[11]
  SPOT peptide array binding signal intensity: 108
[12]
  SPOT peptide array binding signal intensity: ≤ 0
[13]
  SPOT peptide array binding signal intensity: 1360
[14]
  SPOT peptide array binding signal intensity: 5.83
[15]
  SPOT peptide array binding signal intensity: 4630
[16]
  SPOT peptide array binding signal intensity: 402
[17]
  SPOT peptide array binding signal intensity: 7
[18]
  SPOT peptide array binding signal intensity: 1420
[19]
  SPOT peptide array binding signal intensity: 3510
[20]
  SPOT peptide array binding signal intensity: 1560
[21]
  SPOT peptide array binding signal intensity: 22
[22]
  SPOT peptide array binding signal intensity: 221
[23]
  SPOT peptide array binding signal intensity: 67.2
[24]
  SPOT peptide array binding signal intensity: 8
[25]
  SPOT peptide array binding signal intensity: 382
[26]
  SPOT peptide array binding signal intensity: 0.25
[27]
  SPOT peptide array binding signal intensity: 28.2
[28]
  SPOT peptide array binding signal intensity: 0.5
[29]
  SPOT peptide array binding signal intensity: 1340
[30]
  SPOT peptide array binding signal intensity: ≤ 0
[31]
  SPOT peptide array binding signal intensity: 398
[32]
  SPOT peptide array binding signal intensity: 283
[33]
  SPOT peptide array binding signal intensity: 23.8
[34]
  SPOT peptide array binding signal intensity: 1100
[35]
  SPOT peptide array binding signal intensity: 672
[36]
  SPOT peptide array binding signal intensity: ≤ 0
[37]
  SPOT peptide array binding signal intensity: 634
[38]
  SPOT peptide array binding signal intensity: 46.8
[39]
  SPOT peptide array binding signal intensity: 19
[40]
  SPOT peptide array binding signal intensity: 35.5
[41]
  SPOT peptide array binding signal intensity: 7
[42]
  SPOT peptide array binding signal intensity: 17
[43]
  SPOT peptide array binding signal intensity: 63
[44]
  SPOT peptide array binding signal intensity: 3
[45]
  SPOT peptide array binding signal intensity: 582
[46]
  SPOT peptide array binding signal intensity: 462
[47]
  SPOT peptide array binding signal intensity: 824
[48]
  SPOT peptide array binding signal intensity: 2010
[49]
  SPOT peptide array binding signal intensity: 80
[50]
  SPOT peptide array binding signal intensity: 4.5
[51]
  SPOT peptide array binding signal intensity: 1
[52]
  SPOT peptide array binding signal intensity: 1180
[53]
  SPOT peptide array binding signal intensity: 148
[54]
  SPOT peptide array binding signal intensity: 774
[55]
  SPOT peptide array binding signal intensity: 5890
[56]
  SPOT peptide array binding signal intensity: 2930
[57]
  SPOT peptide array binding signal intensity: 27.8
[58]
  SPOT peptide array binding signal intensity: 1210
[59]
  SPOT peptide array binding signal intensity: 5.5
[60]
  SPOT peptide array binding signal intensity: 512

## RSVKRPRRAPRPVVS
[31]
  SPOT peptide array binding signal intensity: 1160
[32]
  SPOT peptide array binding signal intensity: 20.3
[33]
  SPOT peptide array binding signal intensity: 26.5
[34]
  SPOT peptide array binding signal intensity: 198
[35]
  SPOT peptide array binding signal intensity: 990
[36]
  SPOT peptide array binding signal intensity: 0.5
[37]
  SPOT peptide array binding signal intensity: 113
[38]
  SPOT peptide array binding signal intensity: 306
[39]
  SPOT peptide array binding signal intensity: 46.5
[40]
  SPOT peptide array binding signal intensity: 11.5
[41]
  SPOT peptide array binding signal intensity: 26
[42]
  SPOT peptide array binding signal intensity: 32
[43]
  SPOT peptide array binding signal intensity: 260
[44]
  SPOT peptide array binding signal intensity: 5.25
[45]
  SPOT peptide array binding signal intensity: 1150
[46]
  SPOT peptide array binding signal intensity: 156
[47]
  SPOT peptide array binding signal intensity: 31.5
[48]
  SPOT peptide array binding signal intensity: 3170
[49]
  SPOT peptide array binding signal intensity: 192
[50]
  SPOT peptide array binding signal intensity: 1
[51]
  SPOT peptide array binding signal intensity: 4.25
[52]
  SPOT peptide array binding signal intensity: 2270
[53]
  SPOT peptide array binding signal intensity: 2.75
[54]
  SPOT peptide array binding signal intensity: 75
[55]
  SPOT peptide array binding signal intensity: 344
[56]
  SPOT peptide array binding signal intensity: 839
[57]
  SPOT peptide array binding signal intensity: 15.8
[58]
  SPOT peptide array binding signal intensity: 146
[59]
  SPOT peptide array binding signal intensity: 12
[60]
  SPOT peptide array binding signal intensity: 250
[61]
  SPOT peptide array binding signal intensity: ≤ 0
[62]
  SPOT peptide array binding signal intensity: 2
[63]
  SPOT peptide array binding signal intensity: 268
[64]
  SPOT peptide array binding signal intensity: 7
[65]
  SPOT peptide array binding signal intensity: 748
[66]
  SPOT peptide array binding signal intensity: 234
[67]
  SPOT peptide array binding signal intensity: 214
[68]
  SPOT peptide array binding signal intensity: 2230
[69]
  SPOT peptide array binding signal intensity: 16
[70]
  SPOT peptide array binding signal intensity: 412
[71]
  SPOT peptide array binding signal intensity: 10.5
[72]
  SPOT peptide array binding signal intensity: 11.2
[73]
  SPOT peptide array binding signal intensity: ≤ 0
[74]
  SPOT peptide array binding signal intensity: 3

Source: the supplement of paper PMC4466140
